# Measurements as given in paper PMC9911399, “Two distinct binding modes provide the RNA-binding protein RbFox with extraordinary sequence specificity”.
# Substitutions are numbered along the chain they refer to; changes in the protein carry UniProt numbers. The full ranking holds about 16,000 sequences; the median of “ka relative to ugcaugu” is about 0.0091, and the highest 2% start at about 0.032. Only a selection was taken, and the highest values are over-represented in it overall.
# T1: RBFOX1 RRM (Homo sapiens, UniProt Q9NWB1 109-208)
# T1 sequence: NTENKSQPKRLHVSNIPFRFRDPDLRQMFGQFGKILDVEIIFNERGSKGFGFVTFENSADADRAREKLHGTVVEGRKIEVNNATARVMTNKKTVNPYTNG
# B1: GGCACCG (DNA:RNA)
# RNA: GGGAGACCGGAAUUCAGAUUGUCCGGCACCGUUAAAUCCCGUCGUAGCCACCA
# DNA 1: CAATCTGAATTCCGGTCTCCC
# DNA 2: TGGTGGCTACGACGGGATT
# B2: CGGCACG (DNA:RNA)
# RNA: B1 RNA with G25C, C27G, A28C, C29A
# DNA 1: CAATCTGAATTCCGGTCTCCC
# DNA 2: TGGTGGCTACGACGGGATT
# B3: GGCCACG (DNA:RNA)
# RNA: B1 RNA with A28C, C29A
# DNA 1: CAATCTGAATTCCGGTCTCCC
# DNA 2: TGGTGGCTACGACGGGATT
# B4: UGGGCGG (DNA:RNA)
# RNA: B1 RNA with G25U, C27G, A28G, C30G
# DNA 1: CAATCTGAATTCCGGTCTCCC
# DNA 2: TGGTGGCTACGACGGGATT
# B5: CUGGCGG (DNA:RNA)
# RNA: B1 RNA with G25C, G26U, C27G, A28G, C30G
# DNA 1: CAATCTGAATTCCGGTCTCCC
# DNA 2: TGGTGGCTACGACGGGATT
# B6: UGGCGCU (DNA:RNA)
# RNA: B1 RNA with G25U, C27G, A28C, C29G, G31U
# DNA 1: CAATCTGAATTCCGGTCTCCC
# DNA 2: TGGTGGCTACGACGGGATT
# B7: UGGCGGU (DNA:RNA)
# RNA: B1 RNA with G25U, C27G, A28C, C29G, C30G, G31U
# DNA 1: CAATCTGAATTCCGGTCTCCC
# DNA 2: TGGTGGCTACGACGGGATT
# B8: CUGGCGC (DNA:RNA)
# RNA: B1 RNA with G25C, G26U, C27G, A28G, C30G, G31C
# DNA 1: CAATCTGAATTCCGGTCTCCC
# DNA 2: TGGTGGCTACGACGGGATT
# B9: UGGGCGC (DNA:RNA)
# RNA: B1 RNA with G25U, C27G, A28G, C30G, G31C
# DNA 1: CAATCTGAATTCCGGTCTCCC
# DNA 2: TGGTGGCTACGACGGGATT
# B10: CAGCUCC (DNA:RNA)
# RNA: B1 RNA with G25C, G26A, C27G, A28C, C29U, G31C
# DNA 1: CAATCTGAATTCCGGTCTCCC
# DNA 2: TGGTGGCTACGACGGGATT
# B11: AGACUGC (DNA:RNA)
# RNA: B1 RNA with G25A, C27A, A28C, C29U, C30G, G31C
# DNA 1: CAATCTGAATTCCGGTCTCCC
# DNA 2: TGGTGGCTACGACGGGATT
# B12: AGGGAGG (DNA:RNA)
# RNA: B1 RNA with G25A, C27G, A28G, C29A, C30G
# DNA 1: CAATCTGAATTCCGGTCTCCC
# DNA 2: TGGTGGCTACGACGGGATT
# B13: AAGUGUC (DNA:RNA)
# RNA: GGGAGACCGGAAUUCAGAUUGUCCAAGUGUCUUAAAUCCCGUCGUAGCCACCA
# DNA 1: CAATCTGAATTCCGGTCTCCC
# DNA 2: TGGTGGCTACGACGGGATT
# B14: UGAGCAU (DNA:RNA)
# RNA: B1 RNA with G25U, C27A, A28G, C30A, G31U
# DNA 1: CAATCTGAATTCCGGTCTCCC
# DNA 2: TGGTGGCTACGACGGGATT
# B15: UCAUGUU (DNA:RNA)
# RNA: B13 RNA with A25U, A26C, G27A, C31U
# DNA 1: CAATCTGAATTCCGGTCTCCC
# DNA 2: TGGTGGCTACGACGGGATT
# B16: GCUGUUA (DNA:RNA)
# RNA: B13 RNA with A25G, A26C, G27U, U28G, G29U, C31A
# DNA 1: CAATCTGAATTCCGGTCTCCC
# DNA 2: TGGTGGCTACGACGGGATT
# B17: GGCGCCG (DNA:RNA)
# RNA: B1 RNA with A28G
# DNA 1: CAATCTGAATTCCGGTCTCCC
# DNA 2: TGGTGGCTACGACGGGATT
# B18: GGGAUUG (DNA:RNA)
# RNA: B1 RNA with C27G, C29U, C30U
# DNA 1: CAATCTGAATTCCGGTCTCCC
# DNA 2: TGGTGGCTACGACGGGATT
# B19: GAAUUUG (DNA:RNA)
# RNA: B13 RNA with A25G, G27A, G29U, C31G
# DNA 1: CAATCTGAATTCCGGTCTCCC
# DNA 2: TGGTGGCTACGACGGGATT
# B20: GUCGGGA (DNA:RNA)
# RNA: B1 RNA with G26U, A28G, C29G, C30G, G31A
# DNA 1: CAATCTGAATTCCGGTCTCCC
# DNA 2: TGGTGGCTACGACGGGATT
# B21: GGGAUAG (DNA:RNA)
# RNA: B1 RNA with C27G, C29U, C30A
# DNA 1: CAATCTGAATTCCGGTCTCCC
# DNA 2: TGGTGGCTACGACGGGATT
# B22: GGGGGGA (DNA:RNA)
# RNA: B13 RNA with A25G, A26G, U28G, U30G, C31A
# DNA 1: CAATCTGAATTCCGGTCTCCC
# DNA 2: TGGTGGCTACGACGGGATT
# B23: GGAUAGU (DNA:RNA)
# RNA: B1 RNA with C27A, A28U, C29A, C30G, G31U
# DNA 1: CAATCTGAATTCCGGTCTCCC
# DNA 2: TGGTGGCTACGACGGGATT
# B24: GGAUUUG (DNA:RNA)
# RNA: B1 RNA with C27A, A28U, C29U, C30U
# DNA 1: CAATCTGAATTCCGGTCTCCC
# DNA 2: TGGTGGCTACGACGGGATT
# B25: GUCCGGA (DNA:RNA)
# RNA: B1 RNA with G26U, A28C, C29G, C30G, G31A
# DNA 1: CAATCTGAATTCCGGTCTCCC
# DNA 2: TGGTGGCTACGACGGGATT
# B26: CGGAUUG (DNA:RNA)
# RNA: B1 RNA with G25C, C27G, C29U, C30U
# DNA 1: CAATCTGAATTCCGGTCTCCC
# DNA 2: TGGTGGCTACGACGGGATT
# B27: CACCGGA (DNA:RNA)
# RNA: B13 RNA with A25C, G27C, U28C, U30G, C31A
# DNA 1: CAATCTGAATTCCGGTCTCCC
# DNA 2: TGGTGGCTACGACGGGATT
# B28: CGGAUAG (DNA:RNA)
# RNA: B1 RNA with G25C, C27G, C29U, C30A
# DNA 1: CAATCTGAATTCCGGTCTCCC
# DNA 2: TGGTGGCTACGACGGGATT
# B29: GUCGGAU (DNA:RNA)
# RNA: B1 RNA with G26U, A28G, C29G, C30A, G31U
# DNA 1: CAATCTGAATTCCGGTCTCCC
# DNA 2: TGGTGGCTACGACGGGATT
# Target: T1, RBFOX1 RRM
# Experiment: EMSA; HiTS-Eq, 1 nM pool, 10 min; buffer printed only for the single-RNA assays: 10 mM Tris pH 7.5, 150 mM NaCl, 3.4 mM EDTA, 0.001% NP-40, 30 C
# Details: tags: His6 N-terminal (pET28a); label: 5' 32P
# Procedure, shortened: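 Purified wild-type or mutant RbFox RRM at increasing concentrations was equilibrated with 1 nM of 5′-radiolabelled RNA carrying 7 randomized nucleotides for 10 min in 50 µL. Unbound RNA was separated by 8% native PAGE and sequenced. Relative association constants came from read-count changes of each RNA species compared with the control reaction, normalised to the cognate motif.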
row,Binder,binding signal
1,B1,0.0143 KA relative to UGCAUGU
2,B2,0.0377 KA relative to UGCAUGU
3,B3,0.00911 KA relative to UGCAUGU
4,B4,0.0408 KA relative to UGCAUGU
5,B5,0.00866 KA relative to UGCAUGU
6,B6,0.0198 KA relative to UGCAUGU
7,B7,0.0227 KA relative to UGCAUGU
8,B8,0.02 KA relative to UGCAUGU
9,B9,0.0335 KA relative to UGCAUGU
10,B10,0.00767 KA relative to UGCAUGU
11,B11,0.0128 KA relative to UGCAUGU
12,B12,0.0245 KA relative to UGCAUGU
13,B13,0.0153 KA relative to UGCAUGU
14,B14,0.0172 KA relative to UGCAUGU
15,B15,0.0106 KA relative to UGCAUGU
16,B16,0.0113 KA relative to UGCAUGU
17,B17,0.00841 KA relative to UGCAUGU
18,B18,0.0593 KA relative to UGCAUGU
19,B19,0.0172 KA relative to UGCAUGU
20,B20,0.0117 KA relative to UGCAUGU
21,B21,0.0337 KA relative to UGCAUGU
22,B22,0.0226 KA relative to UGCAUGU
23,B23,0.0169 KA relative to UGCAUGU
24,B24,0.034 KA relative to UGCAUGU
25,B25,0.00347 KA relative to UGCAUGU
26,B26,0.0329 KA relative to UGCAUGU
27,B27,0.00389 KA relative to UGCAUGU
28,B28,0.0228 KA relative to UGCAUGU
29,B29,0.00831 KA relative to UGCAUGU
